High-throughput results (PubChem BioAssay)
TbPYK inhibitor: inhibitors of Trypanosoma brucei pyruvate kinase. TbPYK enzyme, Kinase-Glo Plus ATP luminescence, 45 min. Q57TT1. Potency, µM (doses to about 76.8 µM), for the others: at the highest dose activity, negative = inhibition, usual class: inhibitors. 410,000 tested, 0.12% active; also: nearly all actives have a fitted effect of over 50% in size
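Glycolytic pyruvate kinase of T. brucei was incubated with substrate, test compound and 130 uM ADP for 45 minutes at room temperature. Luminescent Kinase-Glo Plus signal was measured after 10 minutes.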
Giardia FBPA inh: inhibitors of Giardia lamblia fructose-1,6-bisphosphate aldolase. 290,000 tested, 0.71% active. Potency, µM (doses to about 59.6 µM), for inactives: at the top dose activity, negative = inhibition, actives largely listed as inhibitors. A8B2U2. purified Giardia FBPA. AID 2451; also: nearly all actives have a fitted effect of over 55% in size
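40 nM FBPA preincubated 10 min at RT with compound (up to 57.5 uM final), then substrate plus GAPDH/TPI/NAD/arsenate coupling and diaphorase/resazurin added. Fluorescence read after 20 min at RT, 525/598 nm.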
RE007 growth inh: less growth of the S. pombe RE007 Vpr strain. S. pombe RE007 Vpr strain, BacTiter-Glo ATP luminescence, 24 h. Potency, µM (titrated, usually from 92.2 µM), for the others: at the top dose activity change, negative = less growth, usual class: inhibitors. 360,000 tested, 0.21% active; active = well fitted falling curve with a large enough effect; inconclusive = small, poorly fitted or top-dose-only effect; inactive = no such curve, though single readings can be large or run the other way; also: nearly all actives have a fitted effect of over 50% in size
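Fission yeast RE007 carrying one integrated HIV-1 vpr copy, seeded at OD 0.01 in PMG+AL medium with 23 nL pinned compound. Grown 24 h at 30 degrees; viability read by BacTiter-Glo luminescence after 5 min.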
LmPK inh: inhibitors of Leishmania mexicana pyruvate kinase | purified LmPK, Kinase-Glo ATP luminescence, 1 h | 290,000 tested, 0.37% active | Q27686 | Potency, µM (doses to about 57.5 µM), without a hit: at the highest dose activity change, negative = inhibition, hits mostly inhibitors
Target sequence (Q27686 whole entry, looked up): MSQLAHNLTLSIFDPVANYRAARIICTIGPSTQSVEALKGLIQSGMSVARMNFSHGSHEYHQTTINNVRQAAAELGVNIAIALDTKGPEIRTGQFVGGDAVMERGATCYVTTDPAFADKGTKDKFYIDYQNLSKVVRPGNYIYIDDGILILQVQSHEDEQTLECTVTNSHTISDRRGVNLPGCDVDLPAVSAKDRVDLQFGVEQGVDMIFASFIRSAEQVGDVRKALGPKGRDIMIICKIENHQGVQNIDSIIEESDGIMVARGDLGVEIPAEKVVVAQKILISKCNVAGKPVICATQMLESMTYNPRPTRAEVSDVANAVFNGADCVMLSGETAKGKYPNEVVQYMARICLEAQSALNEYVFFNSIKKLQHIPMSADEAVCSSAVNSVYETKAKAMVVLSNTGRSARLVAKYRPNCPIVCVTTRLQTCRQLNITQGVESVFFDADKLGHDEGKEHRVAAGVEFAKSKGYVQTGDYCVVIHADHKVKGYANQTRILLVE
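In 50 mM imidazole pH 7.2 with 7 mM MgCl2, LmPK (0.1 nM) turned over PEP (0.5 mM) and ADP (0.1 mM) for 1 h at room temperature. Luciferase read-out of ATP.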
* = called active by the depositor; ? = inconclusive; . = no result shown; [ ] = remark or other dose. A selection: hits, their analogues and other compounds. The true share with any hit is near 0.95%. Unless noted, calls follow the shape of the dose curve; as a rule, active = well fitted curve in the direction sought with a large enough effect; inconclusive = small, poorly fitted or top-dose-only effect, or another doubt; inactive = no such curve, though single readings can be large; an effect the other way counts as inactive or inconclusive. % is scaled to controls: 0 for no effect and ±100 for the full control effect; potency is read from the fitted curve at half-maximal effect.

SMILES	TbPYK inhibitor	Giardia FBPA inh	RE007 growth inh	LmPK inh
Cc1ccc(S(=O)(=O)OCC2CN3C(CCC(C)C3c3ccc(Br)cc3)C(=O)O2)cc1 (stereo unspecified)	.	-3%[12.9 µM]	.	.
S=c1[nH]nc(-c2ccco2)n1C1CCCCC1	?	-10%	15%	25µM*
O=C1C(Cl)=C(NCc2ccco2)C(=O)c2ccccc21	-8%	.	20µM*	.
Cc1ccc([N+](=O)[O-])c(-c2n[nH]c(=S)n2-c2cccc(Cl)c2)c1	3.2µM*	12%	1%	18µM*
O=C(/C=N/O)NCCCCNC(=O)/C=N/O	.	-7%[12.9 µM]	.	.
COc1cc2c(cc1OC)C1O[C@](CCCCN3C(=O)c4ccccc4C3=O)(C2)OC2=C1C(=O)CCC2	.	-21%[12.9 µM]	.	-12%[11.5 µM]
C/C(=N\NC(=O)c1ccc2c(c1)OCCO2)c1ccccc1	?	-3%	7%	11µM*
O=C(CCN1CCCCC1)c1ccc2c(c1)OCO2	-6%	-1%	7.9µM*	2%
Nc1nc(=S)c2ncn(C3CCCCC3)c2[nH]1	?	.	-8%	.
Cn1ccnc1P(=S)(c1nccn1C)N1CCOCC1	-9%	-13%	5%	0%
O=C(Nc1ccccn1)c1cc2ccccc2o1	?	-6%	?	10µM*
Cc1[nH][nH]c(=O)c1C(c1ccc(-c2cccc(C(=O)O)c2)o1)c1c(C)[nH][nH]c1=O	-9%	20µM*	2%	4%
Cn1c(Cc2c[nH]c3ccccc23)n[nH]c1=S	18µM*	-27%	1%	-5%
CCOC(=O)Nc1ccc2c(c1)N(C(=O)N1CCN(C)CC1)c1ccccc1CC2	0%	5%	19%	-8%
O=C(CNC(=O)c1ccccc1Cl)OCc1cc(=O)n2ccsc2n1	1%	.	.	.
O=C(c1csnn1)N1CCC2(CC1)CCN(c1ncccn1)CC2	4%	1%	.	.
COc1ccc(-n2sc3ccccc3c2=O)cc1	11µM*	.	-87%	.
C=CCOc1c(Cl)cc(CNc2ccc(N(C)C)cc2)cc1OC	-9%	4.5µM*	-18%	-3%
Cc1nn(C)cc1-c1n[nH]c(=S)n1-c1ccc(Cl)cc1	?	-16%	11%	7.9µM*
O=C(O)c1ccccc1C(=O)Nc1nccs1	-15%	0%	2%	1%
O=C(O)c1ccc(-n2c(-c3ccc(Br)cc3)n[nH]c2=S)cc1	?	1%	1%	7.1µM*
Cc1ccc(C)c(-n2c(-c3ccco3)n[nH]c2=S)c1	?	.	4%	.
S=c1[nH]nc(-c2ccc3ccccc3n2)n1-c1ccccc1	?	6%	.	28µM*
CC1CSc2nc3sc4c(c3c(=O)n21)CCCC4 (stereo unspecified)	-19%	0%	22µM*	-5%
CCCOc1ccccc1C(=O)N1CCCCC1CCN1CCCCC1 (stereo unspecified)	-17%	.	.	.
SMILES	TbPYK inhibitor	Giardia FBPA inh	RE007 growth inh	LmPK inh
COc1ccc(-c2n[nH]c(=S)n2-c2ccc(C)cc2)cc1OC	5µM*	26%	-6%	14µM*
CC1(C)CC(=O)c2c(oc3cc(O)c(O)cc23)C1	-23%	3.2µM*	-4%	-15%
O=C(/C=C/Nc1ccccc1F)c1cccs1	?	1%	-25%	16µM*
O=[N+]([O-])c1cccc(/C=N/NC2=NS(=O)(=O)c3ccccc32)c1	-7%	-2%	7%	-6%
COc1ccc2c(c1)C(=O)[C@@H](OC(=O)NC1CCCC1)[C@H](c1ccc(OC)c(Br)c1)O2	.	1%	.	.
CCCCNc1cc(N2CCN(C3CCCCC3)CC2)c2noc3c2c1C(=O)c1ccccc1-3	-4%	.	.	.
O=C(O)c1cccc(C(=O)O)n1	.	28µM*	.	1%
COc1cc2nc(CN(C)Cc3nc4ccccc4c(=O)[nH]3)[nH]c(=O)c2cc1OC	4%	?	7%	-2%
O=C(Nc1ccc2c(c1)OCO2)c1noc2c1CCCCC2	3%	-4%	?	-19%
CC(O)[C@@H](O)[C@H]1CNc2nc(N)[nH]c(=O)c2N1 (stereo partly specified)	.	-1%	.	.
COCCn1c(=O)c(C)nc2cnc(N3CCNCC3)nc21	0%	-7%	.	.
COC(=O)c1ccc(-c2ccc(C(c3c(C)[nH][nH]c3=O)c3c(C)[nH][nH]c3=O)o2)cc1	-19%	4.5µM*	7%	-2%
O=C(CCNc1ccc(F)cc1)c1ccco1	5%	-19%	6.3µM*	-5%
COc1cc(C(=O)O/N=C2\C=CC(=O)C(C)=C2)cc(OC)c1OC	-8%	20µM*	?	-5%
CCCC1(C(=O)OC)C=C2C(=C(C)C(=O)C2C)CN1 (stereo unspecified)	.	-28%	.	.
O=C(Nc1ccccn1)c1ccc2c(c1)OCCO2	?	2%	-16%	?
O=c1c(-c2ccc(O)cc2)coc2c(C3OC(CO)C(O)C(O)C3O)c(O)ccc12 (stereo unspecified)	.	1%	.	.
O=C(/C=C/c1ccc2c(c1)OCO2)Nc1cccnc1	0%	-10%	-17%	22µM*
CN1CCCN(Cc2ccc(Cl)cc2Cl)CC1	1%	20µM*	-8%	-10%
Cc1occc1C(=O)N/N=C/c1cnn(C)c1C	-16%	-1%	1%	16µM*
Cc1cc(C)nc(Nc2nc3ccccc3o2)n1	2%	-21%	-14%	7%
Cc1cccc2sc(NNC(=O)c3cc(=O)c4ccccc4o3)nc12	?	-17%	-14%	-15%
O=C(/C=C/c1ccc2c(c1)OCCO2)c1ccccc1	-7%	-4%	?	13µM*
CCCCn1c(C23CC4CC(CC(C4)C2)C3)n[nH]c1=S	6.3µM*	12%	8%	-15%
C#C[C@]1(O)CC[C@H]2[C@H]3CCc4cc(O)ccc4[C@@H]3CC[C@@]21C	.	-4%	.	.
SMILES	TbPYK inhibitor	Giardia FBPA inh	RE007 growth inh	LmPK inh
CCN(CC)C(=O)c1ccc(NC(=O)c2cccc(F)c2)cc1	-9%	3%	4%	28µM*
NCCCNCCCCNC(=O)C(O)NC(=O)CCCCCCN=C(N)N (stereo unspecified)	0%	.	.	.
COc1ccc2c(c1)sc1nc(-c3ccccc3)cn12	?	-23%	?	13µM*
CCCCCOc1ccc(C2SC(=O)NC2=O)cc1OCC (stereo unspecified)	-5%	.	.	.
CCc1ccc(S(=O)(=O)/N=C2/C=C(Sc3ncn[nH]3)C(=O)c3ccccc32)cc1	?	0.79µM*	?	?
CCOC(=O)N1CCN(c2cc(NCCC(=O)O)c3c4c(onc24)-c2ccccc2C3=O)CC1	-15%	5.6µM*	?	16µM*
CCS(=O)(=O)N1CC(=O)N(c2cccc(C)c2C)C(C)(C(=O)NC2CCCCCC2)C1 (stereo unspecified)	2%[15.4 µM]	.	.	.
COc1ccc(Br)cc1CNC(=O)c1ccc(-n2c(C)cc3c2CCC(C)C3)cc1 (stereo unspecified)	0%	.	.	.
O=C1[C@@H]2[C@@H](CN3CN(c4ccccc4)N=C(c4ccccc4)[C@@]23c2ccccc2)C(=O)N1c1ccccc1	-21%	.	40µM*	.
O=C(NC(=S)Nc1ccc([N+](=O)[O-])cc1)c1ccco1	0%	.	3%	.
